From PubChem BioAssay
A3G deaminase = APOBEC3G (human) deaminase inhibition; inhibition, % at 20 µM; recombinant A3G, ssDNA deamination FAM/TAMRA fluorescence; hit rate 0.28% among 330,000;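 active means inhibition of at least 40% at 20 µM, with no more than 30% in the related APOBEC3A deaminase screen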
MITF TRPM1 HTS = increases MITF-driven TRPM1 promoter luciferase signal | SK-MEL-5 TRPM1-promoter luciferase, 24 h; % of positive control, neutral wells = 0 | activation, % at 12.5 µM | hit rate 0.75% among 300,000 | AID 588334;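 active means mean activation of at least 80% with every replicate also reaching 80%; inconclusive means mean reaches 80% but some replicate falls short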
PHOSPHO1 inh = PHOSPHO1 (human) inhibition. inhibition, % at 13.3 µM. hit rate 1.1% among 290,000. recombinant PHOSPHO1, absorbance phosphatase assay; in the data active means inhibition above about 60%
Target sequence (Q8TCT1 whole entry, looked up): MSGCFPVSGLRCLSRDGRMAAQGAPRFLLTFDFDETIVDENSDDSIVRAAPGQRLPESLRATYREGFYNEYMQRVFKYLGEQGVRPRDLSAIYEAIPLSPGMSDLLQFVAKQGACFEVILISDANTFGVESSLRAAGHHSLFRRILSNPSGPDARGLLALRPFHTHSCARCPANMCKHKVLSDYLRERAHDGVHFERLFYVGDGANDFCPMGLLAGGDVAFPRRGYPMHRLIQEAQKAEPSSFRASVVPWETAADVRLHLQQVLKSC
A3A deaminase = inhibitors of human APOBEC3A DNA deaminase; P31941; recombinant A3A, FAM/TAMRA ssDNA deamination fluorescence; inhibition, % at 20 µM; hit rate 0.41% among 330,000;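 active means at least 40% inhibition at 20 µM here, with at most 30% in a related deaminase screen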
Target sequence (P31941 whole entry, looked up): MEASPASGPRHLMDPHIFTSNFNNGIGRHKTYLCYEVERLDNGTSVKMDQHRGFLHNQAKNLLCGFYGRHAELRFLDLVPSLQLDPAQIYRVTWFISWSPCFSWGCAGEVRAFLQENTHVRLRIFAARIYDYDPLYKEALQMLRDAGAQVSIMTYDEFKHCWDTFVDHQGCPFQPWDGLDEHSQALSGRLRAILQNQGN
esBAF inh = inhibitors of esBAF chromatin remodeling in mouse ES cells; Bmi1-luciferase knock-in reporter, 24 h; 100% = twice the neutral-well signal; reporter increase, % at 12.5 µM; hit rate 2% among 350,000; AID 602393; in the data active means activation above about 40%; inconclusive means no clear call, values can overlap the other calls;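 further: a rise in the Bmi1 reporter signal indicates esBAF inhibition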
Wnt act = activates Wnt/beta-catenin signaling in a reporter cell assay. hit rate 1.2% among 300,000. AID 743398. activation, % at 9.35 µM. activator, plate reader; in the data active means activation above about 30%, passing the limit was not always enough; inconclusive means no clear call, values can overlap the other calls
A number is an active result. In the library only some 3.6% were active in any assay of this set; here they are far more common.

O=C1C=C(Nc2ccccc2)c2ccccc2C1=O was read as A3G deaminase inactive, MITF TRPM1 HTS inactive, PHOSPHO1 inh inactive, A3A deaminase inactive and Wnt act inactive.
COC(=O)c1ccc2nc(Nc3nc4ccc(F)cc4s3)sc2c1 was read as MITF TRPM1 HTS inactive, PHOSPHO1 inh inactive, esBAF inh inactive and Wnt act inactive.
`Oc1c(C(c2ccccn2)N2CCC(Cc3ccccc3)CC2)cc(Cl)c2cccnc12` (stereo unspecified) gave A3G deaminase inactive, PHOSPHO1 inh inactive, A3A deaminase inactive and Wnt act 204.
Screening O=C(c1ccc(S(=O)(=O)N2CCOCC2)cc1)N1CCc2ccccc2C1 returned A3G deaminase inactive, MITF TRPM1 HTS inactive, PHOSPHO1 inh inactive, A3A deaminase inactive and esBAF inh inactive.
For CCOC(=O)c1sc(NC(=O)c2ccc(=O)[nH]c2)nc1C the results were A3G deaminase inactive, MITF TRPM1 HTS inactive, PHOSPHO1 inh inactive, A3A deaminase inactive, esBAF inh inactive and Wnt act inactive.
CCOC(=O)Nc1ccc2c(CN(C)Cc3ccc(F)cc3)cc(=O)oc2c1 was read as A3G deaminase inactive, MITF TRPM1 HTS inactive, PHOSPHO1 inh inactive, A3A deaminase inactive, esBAF inh inactive and Wnt act inactive.
For COc1ccc(Cn2nnnc2C(c2ccc(N(C)C)cc2)N2CCC(C)CC2)cc1 (stereo unspecified) the results were A3G deaminase inactive, PHOSPHO1 inh inactive, A3A deaminase inactive, esBAF inh inactive and Wnt act inactive.
`O=C(N[C@@H]1CC[C@H](CCNS(=O)(=O)c2ccc(F)cc2)O[C@@H]1CO)c1cnccn1` gave esBAF inh inactive.
For O=C(CSc1ccccc1)NCCc1ccccc1 the results were A3G deaminase inactive, MITF TRPM1 HTS inactive, PHOSPHO1 inh inactive, A3A deaminase inactive, esBAF inh 52 and Wnt act inactive.
For O=C(N=C1N=C2C=CC=CN2Cc2ccccc21)c1ccc(S(=O)(=O)N2CCOCC2)cc1 the results were A3G deaminase inactive, MITF TRPM1 HTS 84.0, PHOSPHO1 inh inactive, A3A deaminase inactive and Wnt act inactive.
For COc1cccc(-c2nnc(SCC(=O)OC(C)C)n2Cc2ccco2)c1 the results were A3G deaminase inactive, MITF TRPM1 HTS inactive, PHOSPHO1 inh 72, A3A deaminase inactive and esBAF inh inactive.
For COc1ccc(-n2c(SCC(=O)Nc3ccc4c(c3)OCO4)nc3c(c2=O)SCC3)cc1 the results were A3G deaminase inactive, MITF TRPM1 HTS inactive, PHOSPHO1 inh 61.0, A3A deaminase inactive, esBAF inh inactive and Wnt act inactive.
Clc1nnc(N/N=C/c2ccccc2)c2ccccc12 was read as A3G deaminase inactive, MITF TRPM1 HTS inactive, PHOSPHO1 inh inactive, A3A deaminase inactive and esBAF inh inactive.
Screening COc1ccc(Nc2ccnc(Nc3ccc(OC)cc3)n2)cc1 returned A3G deaminase inactive, MITF TRPM1 HTS inactive, PHOSPHO1 inh inactive, A3A deaminase inactive and Wnt act 48.1.
O=C(ONc1ccc(N=NC(=O)c2ccccc2O)cc1)c1ccccc1 was read as A3G deaminase inactive, MITF TRPM1 HTS inactive, PHOSPHO1 inh 83, A3A deaminase inactive and esBAF inh inactive.
Screening C/C(=N\Nc1cccc2cccnc12)c1ccccn1 returned A3G deaminase inactive, MITF TRPM1 HTS inactive, PHOSPHO1 inh inactive, A3A deaminase inactive and Wnt act inactive.
Cn1ccsc1=NC(=O)c1cccc(OC(F)F)c1 was read as A3G deaminase inactive, MITF TRPM1 HTS inactive, PHOSPHO1 inh inactive, A3A deaminase inactive, esBAF inh 53 and Wnt act inactive.
COc1ccc(C(=O)NCCNc2ccccc2[N+](=O)[O-])cc1 was read as A3G deaminase inactive, MITF TRPM1 HTS inactive, PHOSPHO1 inh inactive, A3A deaminase inactive, esBAF inh 74.3 and Wnt act inactive.
For O=C1CCCCC1Sc1nnc(Cc2cccs2)n1CCc1ccccc1 (stereo unspecified) the results were A3G deaminase inactive, PHOSPHO1 inh 71, A3A deaminase inactive, esBAF inh inactive and Wnt act inactive.
For Cn1cnc(S(=O)(=O)N2CC[C@H]3[C@H](CO)Nc4ccc(-c5cccc(F)c5)cc4[C@H]32)c1 the results were esBAF inh inactive.
`CCC(=O)N[C@H]1CC[C@@H](CC(=O)NCc2ccccc2OC)O[C@H]1CO` gave esBAF inh inactive.
`COc1ccc(NC(=O)CN(C)C(=O)c2cccc(S(=O)(=O)N3CCN(Cc4ccccc4)CC3)c2)cc1` gave A3G deaminase inactive, MITF TRPM1 HTS inactive, PHOSPHO1 inh inactive, A3A deaminase inactive and esBAF inh inactive.
Cc1c(-c2nc(N)nc(Nc3ccc(F)cc3)n2)oc2ccccc12 was read as A3G deaminase inactive, MITF TRPM1 HTS inactive, PHOSPHO1 inh inactive, A3A deaminase inactive, esBAF inh 62 and Wnt act inactive.
`N=C1/C(=C/c2ccc(OCc3ccccc3)cc2)C(=O)N=C2SC(CC(=O)N3CCOCC3)=NN12` gave A3G deaminase inactive, MITF TRPM1 HTS inactive, PHOSPHO1 inh inactive, A3A deaminase inactive, esBAF inh 42.0 and Wnt act inactive.
`COCc1ccc(-c2c(-c3ccc(OC)cc3)oc(=O)c3cc(OC)c(OC)cc23)cc1` gave A3G deaminase inactive, MITF TRPM1 HTS 111, A3A deaminase inactive, esBAF inh inconclusive and Wnt act inactive.
`O=C(COC(=O)c1ccc(Cl)s1)c1cc2ccccc2o1` gave A3G deaminase inactive, PHOSPHO1 inh inactive, A3A deaminase inactive, esBAF inh inactive and Wnt act inactive.
For COc1ccc(CN(C)C[C@H]2OCCCC[C@@H](C)Oc3ccc(NC(=O)Nc4ccc(OC)cc4)cc3C(=O)N([C@H](C)CO)C[C@H]2C)cc1 the results were esBAF inh inactive.
CCC(=O)Nc1ccc2oc(-c3ccccc3Br)nc2c1 was read as A3G deaminase inactive, MITF TRPM1 HTS 130, PHOSPHO1 inh inactive, A3A deaminase inactive and esBAF inh 59.
Screening C[C@H]1CN([C@@H](C)CO)C(=O)c2cc(-c3ccc(C#N)cc3)cnc2O[C@H]1CN(C)Cc1cccnc1 returned esBAF inh inactive.
For COc1ccccc1NNC(=O)c1cc(C(C)(C)C)nn1Cc1ccccc1 the results were A3G deaminase inactive, PHOSPHO1 inh inactive, A3A deaminase inactive and Wnt act 54.
Screening CCCCCNC(=O)CC1Nc2c3ccccc3nc(=S)n2C1=O (stereo unspecified) returned A3G deaminase inactive, PHOSPHO1 inh 65, A3A deaminase inactive and esBAF inh inactive.
O=C(NNC(=S)Nc1ccccc1Cl)c1ccccc1Cl was read as A3G deaminase inactive, MITF TRPM1 HTS inactive, PHOSPHO1 inh inactive, A3A deaminase inactive, esBAF inh 53 and Wnt act inactive.
CSc1nc(C)cc(C)c1C#N was read as A3G deaminase inactive, MITF TRPM1 HTS inactive, PHOSPHO1 inh inactive and A3A deaminase inactive.
O=C(OCC(=O)c1c[nH]c2ccccc12)C1=COCCO1 was read as A3G deaminase inactive, MITF TRPM1 HTS inactive, PHOSPHO1 inh inactive, A3A deaminase inactive, esBAF inh 64 and Wnt act 43.
Screening O=C(COc1cccc2cccnc12)Nc1nccs1 returned A3G deaminase inactive, PHOSPHO1 inh inactive, A3A deaminase inactive, esBAF inh inactive and Wnt act 53.
